The results in this text go back to PubChem BioAssay.

Structures are written as SMILES. Active and inactive are the calls of the source. No rule for the calls is given here.

This assay can be described thus: inhibition of PAO1 biofilm formation – strain PAO1, LB-PBS medium, absorbance 600 nm, primary screen (AID 1176). Also: test concentration not given here. As to conditions: P. aeruginosa PAO1 growth/biofilm, A600, 12 h; higher = more signal.
On to `CCOC(=O)C[C@H]1[C@H](OC(=O)Cc2ccc3c(c2)OCO3)[C@@H](NC(=O)c2ccc(-c3ccccc3)cc2)c2cc(OCCCO)ccc2N1C(=O)Cc1ccc(OC)cc1`, for which the z-score is -0.0178 (inactive).

As to `C=CCNC(=O)[C@H]1[C@@H]2C(=O)O[C@@H](c3ccccc3)[C@@H](c3ccccc3)N2[C@@H](c2ccc(O)cc2)[C@]12C(=O)N(C(=O)OCCOC)c1ccc(C#CCNC(N)=O)cc12`, the z-score was 0.911 (inactive).

Consider `NCCCCCNC(=O)[C@@H]1C[C@@H]2C(=O)NCC(=O)N2[C@@H]1c1ccc(O)cc1`, for which the z-score is 0.227 (inactive).

On to `C[N+](C)(C)CCCC[C@@H]1NC(=O)[C@@H]2C[C@H](C(=O)NCCCCCN)[C@H](c3cccc(OCCO)c3)N2C1=O`, for which the z-score is 0.131 (inactive).

For the compound `COc1cc(CO)cc(I)c1O[C@H]1C=C(C(=O)NCCO)C[C@@H](N(CCN2CCOCC2)C(=O)C2CCOC2)[C@@H]1O` (stereo not given in full), the z-score is 0.355 (inactive).

Take `[N-]=[N+]=NCc1ccccc1[C@@H]1OC(c2ccc(OCCCO)cc2)=N[C@]1(Cc1ccccc1N=[N+]=[N-])C(=O)N1CCOCC1`: the z-score is 0.727 (inactive).

As for `O=C1NCC(=O)N2[C@@H]1C[C@@H](C(=O)O)[C@H]2c1cccc(OCCO)c1`, the z-score was -0.53 (inactive).

For the compound `COc1ccc([Si](C)(C)[C@H]2[C@H](CCO)O[C@@]3(C(=O)N(Cc4ccc(N5C(=O)COc6ccccc65)cc4)c4ccccc43)[C@@H]2C)cc1`, the z-score is 3.06 (inactive).

In the case of `O=C1c2ccccc2[C@@]2(Cc3ccccc3N(CCN3CCOCC3)C2=O)[C@H](c2ccc(CO)cc2)N1Cc1ccccc1`, the z-score is 0.168 (inactive).

`COc1ccc([Si](C)(C)[C@@H]2[C@@H](CC(=O)N3Cc4ccccc4C[C@H]3CO)O[C@]3(C(=O)N(C)c4c(Br)cc(C)cc43)[C@H]2C)cc1`: the z-score is 1.85 (inactive).

Regarding `CCOC(=O)C[C@H]1[C@H](OC(=O)Cc2ccc3c(c2)OCO3)[C@@H](NC(=O)c2ccc3ccccc3c2)c2cc(OCCCO)ccc2N1C(=O)c1ccccc1`, the z-score was 0.69 (inactive).

Consider `CN1C(=O)C2C=CC(C(O)c3ccccc3)N(Nc3ccccc3)C2C1=O` (stereo not given), for which the z-score is 1.67 (inactive).

With `CC(C)c1ccc(NN2C(C(O)C(c3ccccc3)c3ccccc3)C=CC3C(=O)N(c4ccccc4)C(=O)C32)cc1` (stereo not given), the z-score is 0.642 (inactive).

In the case of `C=C(CCCC)C(=O)CC[C@H](OC(=O)c1cccnc1)c1ccccc1OCCO`, the z-score is -0.317 (inactive).

`CC(C)[C@@H](CO)NC(=O)[C@H]1[C@@H](c2ccccc2)N(c2ccccc2)O[C@@H]1C`: the z-score is 0.0573 (inactive).

As for `CCOC(=O)[C@H]1CC=C2CC1C(=O)N1CCC[C@@H]1[C@@H]2O[Si](C)(C)C(C)(C)C` (stereo not given in full), the z-score is 0.543 (inactive).

In the case of `O=C(O)[C@@]1(CCS(=O)(=O)c2ccccc2)COC(c2ccc(OCCCO)cc2)=N1`, the z-score is -0.347 (inactive).

On to `CCOC(=O)[C@H]1C/C=C/C[C@H](C(=O)OCC)C(=O)O[C@H]2[C@@H](OC)O[C@H](CO)[C@@H](OC(=O)Nc3ccc(C#N)cc3)[C@@H]2OC1=O`, for which the z-score was 1.94 (inactive).

Take `COCCOC(=O)N1C(=O)[C@@]2(c3cc(C#CC4=CCCCC4)ccc31)[C@H](C(=O)N1CCc3cc(OC)c(OC)cc3C1)[C@H]1C(=O)O[C@H](c3ccccc3)[C@H](c3ccccc3)N1[C@@H]2c1ccc(OCCO)cc1`: the z-score was 3.64 (inactive).

Consider `C#CCN(CC=C(C)C)[C@H](CO)c1ccccc1`, for which the z-score is -0.635 (inactive).

For the compound `COc1ccc(C(O)C2C=CC3C(=O)N(c4ccccc4)C(=O)C3N2Nc2ccccc2F)cc1OCc1ccccc1` (stereo not given), the z-score is 1.11 (inactive).

Consider `COc1ccc(C(=O)Nc2ccc(CN3C(=O)[C@@]4(O[C@@H](CC(=O)N5CCC[C@H]5CO)[C@H]([Si](C)(C)c5ccc(OC)cc5)[C@H]4C)c4ccccc43)cc2)cc1`, for which the z-score is 1.58 (inactive).

For `CCOC(=O)C=Cc1cc([N+](=O)[O-])ccc1O`, the z-score is -0.501 (inactive).

`CCOc1cc(C(O)C2C=CC3C(=O)N(c4ccccc4)C(=O)C3N2Nc2ccccc2)ccc1O` (stereo not given): the z-score is 1.1 (inactive).

As for `CCOC(=O)C[C@H]1[C@H](OC(=O)c2cc3ccccc3oc2=O)[C@@H](NC(=O)Cc2ccc(OC)cc2)c2cc(OCCCO)ccc2N1C(=O)c1ccccc1`, the z-score is -0.329 (inactive).

As to `O=C(NCc1ccc(F)cc1)[C@H]1C[C@H]2C(=O)N[C@@H](Cc3ccccc3)C(=O)N2[C@H]1c1ccc(O)cc1`, the z-score is -0.0185 (inactive).

For `O=C(c1ccccc1)N1Cc2ccccc2[C@@H]2OC(c3ccc(OCCCO)cc3)=N[C@]2(Cc2ccccc2)C1=O`, the z-score is 2.05 (inactive).

Turning to `COc1ccc(C(=O)Nc2ccc(CN3C(=O)[C@@]4(O[C@@H](CCO)[C@H]([Si](C)(C)c5ccc(OC)cc5)[C@H]4C)c4ccccc43)cc2)cc1`, the z-score is 2.25 (inactive).

For `COc1ccc([Si](C)(C)[C@H]2[C@H](CCn3cc([C@H](O)c4ccccc4)nn3)O[C@@]3(C(=O)N(Cc4cccc(N5CCOC5=O)c4)c4ccccc43)[C@@H]2C)cc1`, the z-score is 1.43 (inactive).

On to `CCCC=C(CCC)[C@@H](NS(=O)(=O)c1cccs1)c1ccc(C(=O)OC)cc1`, for which the z-score was 0.535 (inactive).

For `O=C(NCc1ccccc1)[C@@]1(Cc2ccccc2)N=C(c2ccc(OCCCO)cc2)O[C@H]1c1ccccc1`, the z-score is 0.494 (inactive).

In the case of `COC(=O)c1c(CC[C@@H](CO)NC(=O)N[C@@H](C)Cn2cc(C3(O)CCCCC3)nn2)oc(C(C)=O)c1C(=O)OC`, the z-score is 0.0793 (inactive).

On to `O=C1O[C@H](c2ccccc2)[C@H](c2ccccc2)N2[C@H]1[C@@H](C(=O)O)[C@]1(C(=O)Nc3ccc(C#CCCO)cc31)[C@H]2c1ccc(O)cc1`, for which the z-score was 0.0568 (inactive).

In the case of `CC(C)C[C@H]1NC(=O)[C@@]23C(=O)N[C@@H](Cc4ccccc4)C2[C@H](C)[C@@]2(C)O[C@H]2C3/C=C/C/C=C\CNC(=O)[C@H](Cc2ccccc2)NC1=O` (stereo not given in full), the z-score is 0.0117 (inactive).

Consider `COc1ccc(C#Cc2ccc3c(c2)[C@]2(C(=O)N3)[C@H](c3ccccc3OCCO)N3[C@H](c4ccccc4)[C@H](c4ccccc4)OC(=O)[C@H]3[C@@H]2C(=O)O)cc1`, for which the z-score was 2.76 (inactive).
